# Shown are actives, neighbours in structure and some others; about 2.4% of the full set was active somewhere.
# D2 PAM-1: D2 dopamine receptor (human) potentiation. HEK293 T-REx D2, calcium flux, EC20 dopamine potentiation. potentiation, % at 10 µM. hit rate 0.34% among 340,000. AID 485347;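 active = potentiation over 3 SD above the plate norm, cut at about 30% in these data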; note: 0% is about no effect
# Target sequence (P14416 whole entry, looked up): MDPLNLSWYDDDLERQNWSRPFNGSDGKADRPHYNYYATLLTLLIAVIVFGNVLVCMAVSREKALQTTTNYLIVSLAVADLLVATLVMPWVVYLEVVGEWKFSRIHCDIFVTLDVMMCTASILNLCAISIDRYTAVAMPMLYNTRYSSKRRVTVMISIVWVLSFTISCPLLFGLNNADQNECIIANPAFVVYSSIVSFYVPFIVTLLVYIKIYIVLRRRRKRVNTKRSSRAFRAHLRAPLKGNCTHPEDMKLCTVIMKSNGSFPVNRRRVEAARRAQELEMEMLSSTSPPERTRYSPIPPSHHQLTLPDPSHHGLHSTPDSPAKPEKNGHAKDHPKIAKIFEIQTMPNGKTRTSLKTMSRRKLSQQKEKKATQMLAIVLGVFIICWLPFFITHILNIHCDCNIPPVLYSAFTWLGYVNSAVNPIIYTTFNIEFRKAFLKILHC
#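 Tetracycline-induced Hek293 Trex D2 cells, force-coupled to calcium, loaded with no-wash calcium dye. Compound added with 180 s kinetic read for agonism, then EC20 dopamine and a further 180 s read for potentiation.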
# D2 ag-1: human D2 receptor agonism in beta-arrestin assay | activation, % (concentration not given with the values) | hit rate 0.084% among 360,000 | DiscoveRx PathHunter D2 beta-arrestin, luminescence, 90 min; 100% = 57 uM dopamine signal; in the data active = activation above about 40%; inconclusive = between about 15% and that limit
#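 Agonist mode: compounds alone added to overnight-plated D2 PathHunter cells for 90 min at 37 C, with 57 uM final dopamine (EC100) defining full response. Beta-arrestin recruitment detected by chemiluminescent reagent, read after 1 h at ambient temperature.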
# D2 PAM-2: positive allosteric modulators of human D2 dopamine receptor. P14416. DiscoveRx D2 beta-arrestin cells, luminescence, 90 min; 100% = 57 uM dopamine signal. potentiation, % (concentration not given with the values). hit rate 0.23% among 360,000; in the data active = potentiation above about 50%; inconclusive = mostly about 30% to 49%
#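 PathHunter beta-arrestin assay in DiscoveRx D2 cells. Compounds were added with an EC20 of dopamine (50 nM final) for 90 min at 37 deg C. Luminescence was read 1 h after detection reagent, with 57 uM dopamine as the EC100 control.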
# D2 antagonist: antagonists of human D2 dopamine receptor | hit rate 2% among 340,000 | AID 485344 | inhibition, % at 10 µM | HEK293 TREx D2 cells, calcium flux, dopamine EC80; in the data active = inhibition above about 30%; inactive = below that, where a call was filed; note: 0% is about no effect
#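 Dopamine at EC80 is the agonist stimulus; test compounds precede it by 180 s. Calcium flux read kinetically in a force-coupled, inducible HEK293 T-REx D2 cell line.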
# D2 ag-2: activates the human D2 dopamine receptor. hit rate 0.53% among 340,000. P14416. HEK293 T-REx D2 cells, calcium flux agonist mode. activation, % at 2 µM;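 active = activation over 3 SD above normal in the single-dose calcium agonist read, cut at about 30% in these data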; note: 0% is about no effect
#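 Tetracycline-induced HEK293 Trex cells with D2 receptor force-coupled to calcium signaling, plated overnight at 30 C and loaded with no-wash calcium dye. Calcium flux read kinetically for 180 s after compound addition; responses flag agonists.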
# * marks the source's active call; other numbers are inactive results; ? = inconclusive; . = no result shown.
SMILES,D2 PAM-1,D2 ag-1,D2 PAM-2,D2 antagonist,D2 ag-2
CCOc1ccc(C(=O)Nc2c(C(=O)Nc3ccccc3F)oc3ccccc23)cc1OCC,-2,.,.,.,0
CN(C(=O)COc1ccc(Br)cc1Cl)C1CCCCC1,-8,-2,-11,-9,1
Cc1cccc(C(C)C)c1NC(=O)CN1C(=O)NC(Cc2ccccc2)C1=O (stereo not given),.,1,-4,.,.
CCCOc1ccc(CNC(=O)c2ccc3c(c2)N(CC)CCS3)cc1,-15,-3,-10,50*,1
COc1ccc(OC)c(CN2CCN(Cc3cc(=O)oc4cc(O)ccc34)CC2)c1,-26,0,-17,34*,1
Clc1ccc(-c2ccc(CNCC3CCCO3)o2)cc1 (stereo not given),-23,3,-8,35*,-2
Cc1ccc2[nH]c3c(c2c1)CCN(C)C3,-16,-5,-5,34*,1
COC(=O)C1CCN(S(C)(=O)=O)CC1,42*,-4,-4,-15,1
COc1ccc(Cn2c3nc4ccccc4nc3c3c(=O)n(Cc4ccco4)c(C)nc32)cc1,-4,.,.,33*,1
CC(C)=CCN1CCC(n2nccc2NC(=O)c2ccccc2Cl)CC1,-17,-7,-24,16,0
CCOc1ccc(NS(=O)(=O)c2ccc(OCC(=O)N3CCCC3)cc2)cc1,11,2,3,51*,0
CCN(Cc1nc(-c2ccc(OC)cc2)oc1C)S(=O)(=O)c1ccc(Cl)cc1,3,.,.,.,2
CCc1cc(=O)n2[nH]c(C)c(-c3ccc(OC)cc3)c2n1,-17,-4,-45,34*,0
CCc1ccc(C(=O)c2cn(CC(=O)Nc3ccc(F)cc3)c3ccc(F)cc3c2=O)cc1,10,.,.,.,2
Nn1c(SCC(=O)Nc2ccc3c(c2)OCO3)nnc1C1CCCCC1,7,-4,0,31*,-1
Cc1cc(OCC(=O)NCC(c2ccc(F)cc2)N2CCOCC2)ccc1Cl (stereo not given),-5,-1,-7,-5,0
CCOC(=O)c1c(C)[nH]c(C)c1S(=O)(=O)NCC1CCN(Cc2ccccc2OC)CC1,-24,-6,-30,33*,-1
Cc1[nH]c2ccc(C(=O)NCCCN3CCN(C)CC3)cc2c1C,-5,-2,-19,1,-1
COc1ccccc1N1CCN(C2CCN(C(=O)COc3cccc(C)c3)CC2)CC1,-13,0,-40,69*,0
COc1ccc(-c2noc(CSc3nnc(-c4ccncc4)n3-c3ccc(C)cc3)n2)cc1,-3,.,.,.,3
CCOc1ccccc1NC(=O)CSc1nnnn1-c1ccccc1,-2,0,-7,31*,2
COc1cc2[nH]cc(C(=O)NCCc3ccccc3)c(=O)c2cc1OC,39*,3,-3,-16,-2
CCC(Oc1ccccc1)C(=O)Nc1ccccc1C(=O)N1CCCCC1 (stereo not given),-14,-2,69*,-13,0
O=C1[C@H]2[C@@H](c3ccc(F)cc3)N3C(=O)N(c4cccc(Br)c4)C(=O)[C@@]3(Cc3ccccc3)[C@H]2C(=O)N1C1CCCCC1,-4,0,-14,41*,1
Fc1ccc(NC(=S)NC2CC3CCC(C2)N3Cc2ccco2)cc1 (stereo not given),.,-3,-16,.,.
SMILES,D2 PAM-1,D2 ag-1,D2 PAM-2,D2 antagonist,D2 ag-2
O=C(NCC1CCCO1)C(=O)NCC(c1ccco1)N1CCN(c2ccccc2)CC1 (stereo not given),-6,14,-8,20,35*
Cc1ccccc1N(CC(=O)O)S(C)(=O)=O,31*,-4,25,13,0
CS(=O)(=O)Nc1ccc2[nH]c(=O)[nH]c2c1,-2,0,0,-1,1
Cc1cccc(N(CC(=O)NCc2ccco2)C(=O)CCC(=O)Nc2ccccn2)c1C,-5,-2,-7,-2,0
CC(=O)c1ccc(NC(=O)CN2CCN(CC(=O)Nc3ccc(C(C)=O)cc3)CC2)cc1,-1,3,3,14,2
CCN1CCN(c2nc(-c3ccccc3)c3ccccc3n2)CC1,-23,-3,-24,59*,0
C=C(C)Cn1c(=O)c2c(nc3n2CCN3c2ccc(F)cc2)n(C)c1=O,9,.,.,.,-2
O=C(Cn1cc(S(=O)(=O)Cc2ccc(F)cc2)c2ccccc21)NCc1ccccc1,-6,.,.,.,1
O=C(CCC(=O)N1CCOc2ccc(Cl)cc21)NCCCN1CCOCC1,-6,-2,-8,-12,-1
CN(c1ccccc1C(=O)Nc1cccc(Cl)c1Cl)S(C)(=O)=O,-8,-2,-11,53*,0
CC(C)=C(C#N)c1nc2ccccc2s1,-3,-4,-1,-24,1
O=C(CNC(=O)c1ccc(Cl)cc1)OCC(=O)c1ccc2c(c1)OCCO2,14,-2,-11,41*,0
Cc1ccc2nc(SCC(=O)Nc3nonc3C)[nH]c2c1,6,0,-4,1,-3
Cc1ccc(OCCNC(=O)CCNS(=O)(=O)c2ccc(C)cc2)cc1,6,-6,-19,30*,0
N#CC1(NC(=O)COC(=O)C2=COCCO2)CCCCC1,3,-5,-4,50*,0
Cc1ccc(NC(=O)CSc2nc3ccccc3nc2Cc2ccccc2)c(Cl)c1,-5,.,.,.,1
CC(=O)Cn1c(CN2CCCC2)nc2ccccc2c1=O,-4,-5,-6,35*,1
COc1cccc(C(=O)NN2c3ccccc3CCc3ccccc32)c1,2,4,4,51*,-4
CC(C)c1ccccc1OCC(=O)N(C)CC(=O)Nc1ccc(F)cc1,-22,-3,-46,56*,0
Cc1ccc(NC(=O)CCNS(=O)(=O)c2cccc3nonc23)cc1,26,-3,-5,31*,0
O=c1c2ccccc2oc2nc(-c3ccco3)n(CCc3ccccc3)c(=O)c12,3,.,.,-5,-1
COc1ccccc1NC(=O)C1=C(C)Nc2c(C(=O)Nc3cccc(C)c3)cnn2C1c1ccccc1Cl (stereo not given),6,.,.,.,-1
Cc1csc(NS(=O)(=O)c2cccc([N+](=O)[O-])c2)n1,-22,2,-9,34*,1
CCCCNC(=O)N1CCOCCOCCN(C(=O)NCCCC)CCOCCOCC1,.,-1,5,32*,3

# Screening data as filed in PubChem.
